This is an account of results in article PMC7862700, “An all-to-all approach to the identification of sequence-specific readers for epigenetic DNA modifications on cytosine”.

Assay in all cases: DAPPL (digital affinity profiling via proximity ligation, sequencing); 10 mM Tris-HCl pH 7.5, 50 mM NaCl, 1 mM DTT, 4% glycerol, room temperature, 30 min; GST-TFs on glutathione beads, 16-mer random dsDNA library, 0.1% formaldehyde crosslink after washing; high values mean tight binding
What all share (conditions): protein: recombinant; tags: N-terminal GST; dsDNA, one strand shown

In one assay the target is T1, FLI1 (Homo sapiens, UniProt Q01543 1-452).
T1 sequence: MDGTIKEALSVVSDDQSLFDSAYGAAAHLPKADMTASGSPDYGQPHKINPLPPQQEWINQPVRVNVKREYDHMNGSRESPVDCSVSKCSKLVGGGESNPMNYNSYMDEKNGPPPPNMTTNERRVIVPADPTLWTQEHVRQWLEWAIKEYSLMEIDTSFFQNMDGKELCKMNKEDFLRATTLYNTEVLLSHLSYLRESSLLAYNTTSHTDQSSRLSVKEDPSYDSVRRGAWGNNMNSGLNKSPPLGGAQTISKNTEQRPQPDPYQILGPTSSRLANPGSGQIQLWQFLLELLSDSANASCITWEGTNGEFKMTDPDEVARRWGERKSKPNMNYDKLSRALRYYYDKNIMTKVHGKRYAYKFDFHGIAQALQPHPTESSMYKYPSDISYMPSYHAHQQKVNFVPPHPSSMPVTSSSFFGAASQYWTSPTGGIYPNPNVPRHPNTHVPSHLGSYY
The essentials: (§1)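 Human transcription factors carrying a GST fusion were produced in yeast, bound to glutathione beads, tagged with DNA barcodes and pooled together with a tag-only sample. Each pool was held with 200 nmole of a random double-stranded 16-mer DNA library in Tris/NaCl/DTT/glycerol buffer for 30 min at room temperature, then washed, crosslinked in 0.1% formaldehyde, proximity-ligated with BsaI/T4 ligase (1 h, 37 °C), PCR-amplified and sequenced on an Illumina NextSeq500. Binding signal is the read frequency of each hexamer for a given factor divided by its frequency in the tag-only sample.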

The next assay concerns the target T2, ELK1 (Homo sapiens, UniProt P19419 1-428).
T2 sequence: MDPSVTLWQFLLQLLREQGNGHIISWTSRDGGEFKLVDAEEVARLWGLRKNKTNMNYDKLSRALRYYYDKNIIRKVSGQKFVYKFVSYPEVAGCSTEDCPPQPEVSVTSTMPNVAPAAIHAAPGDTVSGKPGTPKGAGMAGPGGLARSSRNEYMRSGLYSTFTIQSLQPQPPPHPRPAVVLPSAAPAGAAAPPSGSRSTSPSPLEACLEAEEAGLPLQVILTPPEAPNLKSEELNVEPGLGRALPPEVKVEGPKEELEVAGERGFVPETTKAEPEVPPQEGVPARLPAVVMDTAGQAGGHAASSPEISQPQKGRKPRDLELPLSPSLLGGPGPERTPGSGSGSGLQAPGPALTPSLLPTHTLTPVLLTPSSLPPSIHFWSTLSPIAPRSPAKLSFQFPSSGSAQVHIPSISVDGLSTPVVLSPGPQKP
The essentials:
as §1

Another assay has as its target T3, GABPA (Homo sapiens, UniProt Q06546 1-454).
T3 sequence: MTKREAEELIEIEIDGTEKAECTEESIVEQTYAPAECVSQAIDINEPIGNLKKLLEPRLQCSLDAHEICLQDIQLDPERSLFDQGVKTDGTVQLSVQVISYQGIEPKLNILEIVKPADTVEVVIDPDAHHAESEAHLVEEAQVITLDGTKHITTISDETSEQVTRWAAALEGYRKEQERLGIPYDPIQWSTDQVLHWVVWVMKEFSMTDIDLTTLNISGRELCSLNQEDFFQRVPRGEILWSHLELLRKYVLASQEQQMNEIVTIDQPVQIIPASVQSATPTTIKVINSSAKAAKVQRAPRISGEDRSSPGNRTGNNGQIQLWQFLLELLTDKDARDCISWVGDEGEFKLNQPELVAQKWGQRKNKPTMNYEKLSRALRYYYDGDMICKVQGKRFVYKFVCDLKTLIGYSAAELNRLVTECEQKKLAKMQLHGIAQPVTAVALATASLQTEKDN
Put shortly: as §1

In another assay the target is T4, ERG (Homo sapiens, UniProt P11308 1-479).
T4 sequence: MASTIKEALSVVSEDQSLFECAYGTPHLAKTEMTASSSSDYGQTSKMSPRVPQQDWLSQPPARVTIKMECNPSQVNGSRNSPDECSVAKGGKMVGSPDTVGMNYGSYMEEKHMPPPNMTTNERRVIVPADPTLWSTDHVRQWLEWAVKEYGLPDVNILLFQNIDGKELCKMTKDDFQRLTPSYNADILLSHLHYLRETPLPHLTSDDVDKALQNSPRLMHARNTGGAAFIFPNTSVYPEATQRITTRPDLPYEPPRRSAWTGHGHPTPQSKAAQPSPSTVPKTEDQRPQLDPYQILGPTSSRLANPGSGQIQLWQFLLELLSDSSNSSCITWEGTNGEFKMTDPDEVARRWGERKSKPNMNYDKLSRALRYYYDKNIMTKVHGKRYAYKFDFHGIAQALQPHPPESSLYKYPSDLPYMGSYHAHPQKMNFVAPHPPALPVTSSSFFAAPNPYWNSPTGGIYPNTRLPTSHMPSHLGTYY
Put shortly:
as §1

Another assay deals with ELF1 (Homo sapiens, UniProt P32519 1-619). The essentials: as §1
The target of the next assay is T5, EHF (Homo sapiens, UniProt Q9NZC4 1-300).
T5 sequence: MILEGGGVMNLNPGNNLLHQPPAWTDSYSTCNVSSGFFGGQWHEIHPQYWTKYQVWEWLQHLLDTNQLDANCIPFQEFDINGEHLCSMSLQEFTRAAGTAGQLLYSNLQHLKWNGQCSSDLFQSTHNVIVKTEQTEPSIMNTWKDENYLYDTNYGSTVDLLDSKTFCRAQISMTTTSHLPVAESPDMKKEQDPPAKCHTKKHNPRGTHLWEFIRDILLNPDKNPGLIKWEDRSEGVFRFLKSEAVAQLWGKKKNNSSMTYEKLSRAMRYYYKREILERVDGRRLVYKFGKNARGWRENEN
The essentials:
as §1

The next assay deals with SPI1 (Homo sapiens, UniProt P17947 1-270). Put shortly: as §1
In the next assay the target is SPIB (Homo sapiens, UniProt Q01892 1-262). Put shortly:
as §1

For the next assay, the target named is T6, ELK3 (Homo sapiens, UniProt P41970 1-407).
T6 sequence: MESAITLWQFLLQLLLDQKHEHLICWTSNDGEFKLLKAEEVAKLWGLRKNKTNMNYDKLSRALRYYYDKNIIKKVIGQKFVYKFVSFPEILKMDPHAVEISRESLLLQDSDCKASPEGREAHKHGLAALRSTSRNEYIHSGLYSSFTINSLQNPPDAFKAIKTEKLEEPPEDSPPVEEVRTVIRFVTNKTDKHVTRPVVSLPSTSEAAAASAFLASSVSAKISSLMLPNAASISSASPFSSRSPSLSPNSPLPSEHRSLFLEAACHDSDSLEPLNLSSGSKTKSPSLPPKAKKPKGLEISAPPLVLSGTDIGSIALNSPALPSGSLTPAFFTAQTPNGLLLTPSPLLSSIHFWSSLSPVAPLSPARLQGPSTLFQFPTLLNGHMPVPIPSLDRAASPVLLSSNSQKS
Put shortly:
as §1

Sequence of ELF1 (P32519 whole entry): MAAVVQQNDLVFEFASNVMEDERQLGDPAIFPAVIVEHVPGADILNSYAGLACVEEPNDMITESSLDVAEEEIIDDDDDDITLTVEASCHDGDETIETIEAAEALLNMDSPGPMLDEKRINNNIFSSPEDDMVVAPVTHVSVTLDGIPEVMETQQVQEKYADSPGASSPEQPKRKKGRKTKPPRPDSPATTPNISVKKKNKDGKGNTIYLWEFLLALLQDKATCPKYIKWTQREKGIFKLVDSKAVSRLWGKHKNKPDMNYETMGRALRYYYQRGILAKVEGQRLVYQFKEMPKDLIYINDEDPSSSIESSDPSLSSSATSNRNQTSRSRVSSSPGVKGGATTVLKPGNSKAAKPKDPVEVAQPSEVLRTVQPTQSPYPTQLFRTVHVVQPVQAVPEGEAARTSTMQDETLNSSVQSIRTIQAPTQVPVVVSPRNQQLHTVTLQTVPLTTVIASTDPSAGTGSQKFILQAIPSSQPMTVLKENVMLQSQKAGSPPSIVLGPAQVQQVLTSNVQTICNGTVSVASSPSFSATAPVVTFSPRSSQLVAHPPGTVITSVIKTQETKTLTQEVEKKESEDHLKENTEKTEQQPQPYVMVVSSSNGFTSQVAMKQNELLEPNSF
Sequence of SPIB (Q01892 whole entry): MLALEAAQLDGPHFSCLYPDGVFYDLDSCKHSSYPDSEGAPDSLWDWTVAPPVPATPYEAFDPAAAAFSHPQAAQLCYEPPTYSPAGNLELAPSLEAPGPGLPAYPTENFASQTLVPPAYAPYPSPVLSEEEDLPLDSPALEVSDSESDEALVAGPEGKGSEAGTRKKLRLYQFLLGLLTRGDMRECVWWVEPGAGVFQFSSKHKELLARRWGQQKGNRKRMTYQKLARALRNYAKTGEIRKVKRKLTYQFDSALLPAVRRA

As to AATTGT, the binding signal in the assay with FLI1 is 1.3 fold enrichment (6-mer frequency, TF over GST control); with ELK1, 1.2 fold enrichment (6-mer frequency, TF over GST control); in the assay with GABPA, 1.21 fold enrichment (6-mer frequency, TF over GST control); with ERG, 1.28 fold enrichment (6-mer frequency, TF over GST control); in the assay with ELF1 it was 1.27 fold enrichment (6-mer frequency, TF over GST control); in the assay with EHF, 1.23 fold enrichment (6-mer frequency, TF over GST control). Moreover, the binding signal is 1.33 fold enrichment (6-mer frequency, TF over GST control) with SPI1; 1.34 fold enrichment (6-mer frequency, TF over GST control) with SPIB; 1.29 fold enrichment (6-mer frequency, TF over GST control) with ELK3.
With AAGCAT, the binding signal was 1.09 fold enrichment (6-mer frequency, TF over GST control) with FLI1; 1.09 fold enrichment (6-mer frequency, TF over GST control) with ELK1; 1.14 fold enrichment (6-mer frequency, TF over GST control) in the assay with GABPA; 1.13 fold enrichment (6-mer frequency, TF over GST control) in the assay with ERG; 1.09 fold enrichment (6-mer frequency, TF over GST control) in the assay with ELF1; 1.06 fold enrichment (6-mer frequency, TF over GST control) with EHF. In addition, the binding signal in the assay with SPI1 was 1.06 fold enrichment (6-mer frequency, TF over GST control); with SPIB, 1.14 fold enrichment (6-mer frequency, TF over GST control); with ELK3, 1.04 fold enrichment (6-mer frequency, TF over GST control).
Consider TCCGAA, for which the binding signal was 1.35 fold enrichment (6-mer frequency, TF over GST control) in the assay with FLI1; 1.28 fold enrichment (6-mer frequency, TF over GST control) in the assay with ELK1; 1.37 fold enrichment (6-mer frequency, TF over GST control) with GABPA; 1.3 fold enrichment (6-mer frequency, TF over GST control) with ERG; 1.23 fold enrichment (6-mer frequency, TF over GST control) with ELF1; 1.41 fold enrichment (6-mer frequency, TF over GST control) with EHF. The binding signal with SPI1 is 1.25 fold enrichment (6-mer frequency, TF over GST control); with SPIB, 1.44 fold enrichment (6-mer frequency, TF over GST control); with ELK3, 1.18 fold enrichment (6-mer frequency, TF over GST control).
For GCCCTA, the binding signal in the assay with FLI1 was 1.29 fold enrichment (6-mer frequency, TF over GST control); in the assay with ELK1, 1.24 fold enrichment (6-mer frequency, TF over GST control); in the assay with GABPA, 1.21 fold enrichment (6-mer frequency, TF over GST control); with ERG, 1.15 fold enrichment (6-mer frequency, TF over GST control); with ELF1, 1.19 fold enrichment (6-mer frequency, TF over GST control); with EHF, 1.12 fold enrichment (6-mer frequency, TF over GST control). Besides, the binding signal in the assay with SPI1 is 1.19 fold enrichment (6-mer frequency, TF over GST control); with SPIB, 1.28 fold enrichment (6-mer frequency, TF over GST control); with ELK3 it was 1.19 fold enrichment (6-mer frequency, TF over GST control).
Consider TGGTCT, for which the binding signal with FLI1 was 1.56 fold enrichment (6-mer frequency, TF over GST control); with ELK1, 1.69 fold enrichment (6-mer frequency, TF over GST control); with GABPA it was 1.47 fold enrichment (6-mer frequency, TF over GST control); with ERG, 1.49 fold enrichment (6-mer frequency, TF over GST control); with ELF1, 1.49 fold enrichment (6-mer frequency, TF over GST control); with EHF it was 1.66 fold enrichment (6-mer frequency, TF over GST control). Moreover, the binding signal with SPI1 is 1.58 fold enrichment (6-mer frequency, TF over GST control); with SPIB, 1.76 fold enrichment (6-mer frequency, TF over GST control); with ELK3 it was 1.65 fold enrichment (6-mer frequency, TF over GST control).
As to ATGTTC, the binding signal in the assay with FLI1 is 1.19 fold enrichment (6-mer frequency, TF over GST control); with ELK1, 1.28 fold enrichment (6-mer frequency, TF over GST control); with GABPA it was 1.18 fold enrichment (6-mer frequency, TF over GST control); in the assay with ERG, 1.21 fold enrichment (6-mer frequency, TF over GST control); in the assay with ELF1, 1.21 fold enrichment (6-mer frequency, TF over GST control); with EHF, 1.34 fold enrichment (6-mer frequency, TF over GST control). Also, the binding signal with SPI1 was 1.2 fold enrichment (6-mer frequency, TF over GST control); with SPIB, 1.22 fold enrichment (6-mer frequency, TF over GST control); in the assay with ELK3 it was 1.14 fold enrichment (6-mer frequency, TF over GST control).
Turning to CTTAAA, the binding signal is 1.12 fold enrichment (6-mer frequency, TF over GST control) in the assay with FLI1; 1.14 fold enrichment (6-mer frequency, TF over GST control) with ELK1; 1.24 fold enrichment (6-mer frequency, TF over GST control) with GABPA; 1.16 fold enrichment (6-mer frequency, TF over GST control) with ERG; 1.22 fold enrichment (6-mer frequency, TF over GST control) with ELF1; 1.2 fold enrichment (6-mer frequency, TF over GST control) in the assay with EHF. The binding signal with SPI1 is 1.22 fold enrichment (6-mer frequency, TF over GST control); in the assay with SPIB it was 1.23 fold enrichment (6-mer frequency, TF over GST control); with ELK3, 1.08 fold enrichment (6-mer frequency, TF over GST control).
